Consider 29 compounds from PubChem BioAssay (NCATS).

Records with an inconclusive call do not appear. The source made the active and inactive calls. Calls follow the shape of the dose curve; as a rule, active = well fitted curve in the direction sought with a large enough effect; inconclusive = small, poorly fitted or top-dose-only effect, or another doubt; inactive = no such curve, though single readings can be large; an effect the other way counts as inactive or inconclusive.
Potency is read from the fitted curve at half-maximal effect.

The nature of one test: Quantitative High-Throughput drug screen in 47 multiple myeloma cell lines against the NCATS MIPE library collection: KMM1_JCRB cell viability assay (AID 1918960). Also: nearly all actives have a fitted effect of over 30% in size.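 As to viability (% of DMSO): 100% = DMSO-treated cells and 0% = medium-only wells.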 To be noted: KMM1 myeloma viability, CellTiter-Glo ATP luminescence, 48 h; series mostly up to 45.8 µM; viability (% of DMSO): at the top concentration. The method, boiled down:
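Luminescence from CellTiter-Glo, taken after 5 min at room temperature, reports cellular ATP as viability. Cells (500 per well) had been treated 48 h at 37 °C with MIPE 4.0 compounds, scaled between DMSO and medium-only controls.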
With `COc1ccc(-n2c(C)c([N+](=O)[O-])c3ccc(O)cc32)cc1`, the “viability (% of DMSO)” value was 81.8% (inactive).

For `O=C(Nc1cccc(Br)c1)c1cccc(S(=O)(=O)N2CCCCCC2)c1`, the Potency was 16.6 µM (active).

For the compound `COCCCCC(=NOCCN)c1ccc(C(F)(F)F)cc1`, the “viability (% of DMSO)” value was 90.8% (inactive).

The nature of another test: Quantitative High-Throughput drug screen in 47 multiple myeloma cell lines against the NCATS MIPE library collection: Karpas417_ECACC cell viability assay (AID 1918961).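 As to viability (% of DMSO): 100% = DMSO only wells and 0% = media only wells without cells.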 The settings on record: Karpas417 myeloma viability, CellTiter-Glo ATP luminescence, 48 h; viability (% of DMSO): at 45.8 µM (top of the series). The method, boiled down: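 qHTS of the MIPE 4.0 collection: 500 myeloma cells/well, 48 h drug exposure at 37C in 5% CO2, then CellTiter-Glo for 5 min at room temperature before luminescence reading.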
(In general: Cellular ATP, detected with luciferase, serves as a proxy for viable cell number.)
For `COc1ccc2c(Oc3ccc(NC(=O)c4c(C)n(CC(C)(C)O)n(-c5ccccc5)c4=O)cc3F)ccnc2c1`, the “viability (% of DMSO)” value is 11.8% (inactive).

In the case of `Nc1nc(F)nc2c1ncn2[C@@H]1O[C@H](COP(=O)(O)O)[C@@H](O)[C@H]1O`, the Potency is 4.18 µM (active).

Consider `O=C(Nc1ccccc1Br)N[C@@H]1CCN(c2ccc(C(F)(F)F)cn2)C1`, for which the “viability (% of DMSO)” value was 183% (inactive).

For `CC[C@]1(O)C[C@@H]2CN(CCc3c([nH]c4ccccc34)[C@@](C(=O)OC)(c3cc4c(cc3OC)N(C=O)[C@@H]3C45CCN4CC=C[C@](CC)([C@H]45)[C@@H](OC(C)=O)[C@]3(O)C(=O)OC)C2)C1` (stereo partly drawn), the “viability (% of DMSO)” value is 214% (inactive).

For `O=C1NC(=O)C(=Cc2ccc(-c3ccc(F)cc3)o2)S1`, the Potency was 1.66 µM (active).

Take `COc1ncc(-c2ccc3nccc(-c4ccnnc4)c3c2)cc1NS(=O)(=O)c1ccc(F)cc1F`: the “viability (% of DMSO)” value was 3.54% (inactive).

For `NC1=N[C@@]2(c3cc(NC(=O)c4ccc(F)cn4)ccc3F)COC[C@@H]2CS1`, the viability (% of DMSO) was 105% (active).

A short description of another test: Quantitative High-Throughput drug screen in 47 multiple myeloma cell lines against the NCATS MIPE library collection: KHM11_PLB cell viability assay (AID 1918962). Also: nearly all actives have a fitted effect of over 35% in size.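 As to viability, % of DMSO control: 0% = media only wells and 100% = DMSO treated cells.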 To be noted: KHM11 myeloma cell viability, CellTiter-Glo ATP luminescence, 48 h; series mostly up to 45.8 µM; viability, % of DMSO control: at the top concentration. The method, boiled down: (§1)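 Inhibition of cell viability is measured here. Each line was plated at 500 cells per well, treated with MIPE 4.0 drugs, kept 48 hours at 37C, then assayed for ATP content by CellTiter-Glo luminescence.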
For `CO[C@H]1C[C@@H]2CC[C@@H](C)[C@@](O)(O2)C(=O)C(=O)N2CCCC[C@@H]2C(=O)O[C@H]([C@H](C)C[C@@H]2CC[C@H](OCCO)[C@H](OC)C2)CC(=O)[C@H](C)C=C(C)[C@@H](O)[C@@H](OC)C(=O)[C@H](C)C[C@H](C)C=CC=CC=C1C`, the “viability, % of DMSO control” value is 63.4% (inactive).

Turning to `O=C(Nc1ccccc1Br)N[C@@H]1CCN(c2ccc(C(F)(F)F)cn2)C1`, the Potency was 14.8 µM (active).

As to `O=C(O)[C@H]1O[C@H](Oc2cc3oc(-c4ccccc4)cc(=O)c3c(O)c2O)[C@H](O)[C@@H](O)[C@H]1O`, the Potency was 20.9 µM (active).

For `CC1(C)Cc2c(sc(NC(=S)NC(=O)c3ccccc3)c2C(=O)O)CO1`, the “viability, % of DMSO control” value is 111% (inactive).

Regarding `CC(C)[C@H](CO)Nc1nc(Nc2ccc(C(=O)O)c(Cl)c2)c2ncn(C(C)C)c2n1`, the Potency was 0.0148 µM (active).

For `O=C1NC(=O)C(=Cc2ccc(-c3ccc(F)cc3)o2)S1`, the “viability, % of DMSO control” value was 112% (inactive).

`COc1ccc(C2Sc3ccccc3N(CCN(C)C)C(=O)C2OC(C)=O)cc1` (stereo not drawn): the “viability, % of DMSO control” value was 103% (inactive).

Take `O=C1NC(=O)C(=Cc2ccc3c(c2)OC(F)(F)O3)S1`: the Potency is 13.2 µM (active).

As for `NC1=N[C@@]2(c3cc(NC(=O)c4ccc(F)cn4)ccc3F)COC[C@@H]2CS1`, the Potency was 13.2 µM (active).

Turning to `COc1ccc(-n2c(C)c([N+](=O)[O-])c3ccc(O)cc32)cc1`, the “viability, % of DMSO control” value is 84.1% (inactive).

A further test is described as follows: Quantitative High-Throughput drug screen in 47 multiple myeloma cell lines against the NCATS MIPE library collection: JIM3_ECACC cell viability assay (AID 1918963; also: nearly all actives have a fitted effect of over 35% in size;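 as to viability, percent of control: 100% = DMSO-only wells and 0% = media-only wells without cells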). The settings on record: JIM3 myeloma viability, CellTiter-Glo ATP, 48 h; series mostly up to 45.8 µM; viability, percent of control: at the top concentration. The essentials:
as §1
For `COc1ccc2cc(-c3nc(-c4ccc(S(C)=O)cc4)[nH]c3-c3ccncc3)ccc2c1` (stereo not drawn), the Potency is 23.5 µM (active).

Turning to `Nc1nc(F)nc2c1ncn2[C@@H]1O[C@H](COP(=O)(O)O)[C@@H](O)[C@H]1O`, the “viability, percent of control” value is 110% (inactive).

With `O=C(Nc1ccccc1Br)N[C@@H]1CCN(c2ccc(C(F)(F)F)cn2)C1`, the Potency is 18.7 µM (active).

For the compound `COc1ccc2c3c1OC1C[C@@H](O)C=C[C@@]31CCN(C)C2` (stereo partly drawn), the Potency was 14.8 µM (active).

Take `CO[C@H]1C[C@@H]2CC[C@@H](C)[C@@](O)(O2)C(=O)C(=O)N2CCCC[C@@H]2C(=O)O[C@H]([C@H](C)C[C@@H]2CC[C@H](OC(=O)C(C)(CO)CO)[C@H](OC)C2)CC(=O)[C@H](C)C=C(C)[C@@H](O)[C@@H](OC)C(=O)[C@H](C)C[C@H](C)C=CC=CC=C1C`: the Potency was 20.9 µM (active).

Take `COc1cc(N2CCC(N3CCN(C)CC3)CC2)ccc1Nc1ncnc(Nc2ccccc2S(=O)(=O)C(C)C)n1`: the Potency is 5.26 µM (active).

With `CO[C@H]1C=CO[C@@]2(C)Oc3c(C)c(O)c4c(O)c(c5c(c4c3C2=O)NC2(CCN(CC(C)C)CC2)N=5)=NC(=O)C(C)=CC=C[C@H](C)[C@H](O)[C@@H](C)[C@@H](O)[C@@H](C)[C@H](OC(C)=O)[C@H]1C`, the “viability, percent of control” value is 108% (inactive).

For `CCN(CC)CCOc1ccc(C(=C(Cl)c2ccccc2)c2ccccc2)cc1`, the “viability, percent of control” value was 122% (inactive).

Consider `COc1ccc(C2Sc3ccccc3N(CCN(C)C)C(=O)C2OC(C)=O)cc1` (stereo not drawn), for which the “viability, percent of control” value was 104% (inactive).

Consider `Clc1cc(Cl)cc(CNc2ncncc2-c2ccc3c(c2)OCO3)c1`, for which the Potency is 16.6 µM (active).

For `COC(=O)N[C@H](C(=O)N1CCC[C@@H]1c1ncc(-c2ccc(-c3ccc(-c4cnc([C@@H]5CCCN5C(=O)[C@@H](NC(=O)OC)C(C)C)[nH]4)cc3)cc2)[nH]1)C(C)C`, the Potency was 18.7 µM (active).

For the compound `CCn1c(C(=O)N(C2CC2)C2CC2)cc2c3c(ncn3C)c(Nc3cc(C)n(C)n3)nc21`, the Potency was 18.7 µM (active).

For `CC(C)n1nc(-c2ccc3oc(N)nc3c2)c2c(N)ncnc21`, the Potency is 0.0074 µM (active).

On to `COc1ccc2c(Oc3ccc(NC(=O)c4c(C)n(CC(C)(C)O)n(-c5ccccc5)c4=O)nc3)ccnc2c1`, for which the “viability, percent of control” value is 80.1% (inactive).

Turning to `Cc1cccc(Nc2nc(-c3ccncc3)cs2)c1`, the Potency is 20.9 µM (active).

Regarding `Cc1ccc(/C=N/NC(=O)c2ccccc2Oc2ccccc2)o1`, the Potency was 23.5 µM (active).

Take `COc1ccc(-n2c(C)c([N+](=O)[O-])c3ccc(O)cc32)cc1`: the “viability, percent of control” value is 80.9% (inactive).

Regarding `COCCCCC(=NOCCN)c1ccc(C(F)(F)F)cc1`, the “viability, percent of control” value is 76.6% (inactive).
